According to paper PMC7862700, “An all-to-all approach to the identification of sequence-specific readers for epigenetic DNA modifications on cytosine”:

Columns and labels:
Assay in all cases: DAPPL (digital affinity profiling via proximity ligation, sequencing); 10 mM Tris-HCl pH 7.5, 50 mM NaCl, 1 mM DTT, 4% glycerol, room temperature, 30 min; GST-TFs on glutathione beads, 16-mer random dsDNA library, 0.1% formaldehyde crosslink after washing; high values mean tight binding
[1] = molecular target: T1, FLI1 (Homo sapiens, UniProt Q01543 1-452); conditions: protein: recombinant; tags: N-terminal GST; dsDNA, one strand shown
T1 sequence: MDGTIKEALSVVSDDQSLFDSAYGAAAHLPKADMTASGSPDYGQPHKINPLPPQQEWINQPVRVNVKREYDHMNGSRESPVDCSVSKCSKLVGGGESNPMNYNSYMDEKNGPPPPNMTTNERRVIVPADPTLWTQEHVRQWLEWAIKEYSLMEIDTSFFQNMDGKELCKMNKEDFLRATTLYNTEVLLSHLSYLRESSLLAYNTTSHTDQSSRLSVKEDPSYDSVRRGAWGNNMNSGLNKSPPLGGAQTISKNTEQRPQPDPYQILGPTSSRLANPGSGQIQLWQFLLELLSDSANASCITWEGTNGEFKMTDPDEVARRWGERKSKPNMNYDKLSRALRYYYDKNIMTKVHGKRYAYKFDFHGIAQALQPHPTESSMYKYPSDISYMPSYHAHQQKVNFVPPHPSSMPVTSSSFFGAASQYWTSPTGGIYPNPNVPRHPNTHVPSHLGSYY
Procedure, shortened: (§1)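 The binding signal reported is, for every hexamer, its read frequency for a factor over its read frequency for the tag-only sample. Reads came from pools of yeast-expressed, GST-fused human transcription factors on glutathione beads, barcoded with DNA and mixed with that sample, which were incubated with 200 nmole of a random double-stranded 16-mer DNA library in Tris/NaCl/DTT/glycerol buffer at room temperature for 30 min. After washing, the pools were crosslinked with 0.1% formaldehyde, proximity-ligated with BsaI/T4 ligase for 1 h at 37 °C, PCR-amplified and sequenced on an Illumina NextSeq500.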

[2] = molecular target: T2, ELK1 (Homo sapiens, UniProt P19419 1-428); conditions: protein: recombinant; tags: N-terminal GST; dsDNA, one strand shown
T2 sequence: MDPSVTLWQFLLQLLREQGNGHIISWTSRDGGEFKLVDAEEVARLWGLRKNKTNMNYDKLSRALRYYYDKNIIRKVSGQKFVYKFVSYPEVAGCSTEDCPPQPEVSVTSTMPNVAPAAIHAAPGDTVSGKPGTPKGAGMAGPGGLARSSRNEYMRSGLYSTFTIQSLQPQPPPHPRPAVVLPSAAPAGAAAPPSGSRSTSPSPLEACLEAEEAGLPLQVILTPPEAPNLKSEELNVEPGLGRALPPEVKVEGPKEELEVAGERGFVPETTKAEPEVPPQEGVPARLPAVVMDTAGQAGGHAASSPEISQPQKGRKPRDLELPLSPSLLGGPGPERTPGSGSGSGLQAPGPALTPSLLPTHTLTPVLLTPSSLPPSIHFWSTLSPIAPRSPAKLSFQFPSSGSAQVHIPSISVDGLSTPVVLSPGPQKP
Procedure, shortened: as §1

[3] = molecular target: T3, ERG (Homo sapiens, UniProt P11308 1-479); conditions: protein: recombinant; tags: N-terminal GST; dsDNA, one strand shown
T3 sequence: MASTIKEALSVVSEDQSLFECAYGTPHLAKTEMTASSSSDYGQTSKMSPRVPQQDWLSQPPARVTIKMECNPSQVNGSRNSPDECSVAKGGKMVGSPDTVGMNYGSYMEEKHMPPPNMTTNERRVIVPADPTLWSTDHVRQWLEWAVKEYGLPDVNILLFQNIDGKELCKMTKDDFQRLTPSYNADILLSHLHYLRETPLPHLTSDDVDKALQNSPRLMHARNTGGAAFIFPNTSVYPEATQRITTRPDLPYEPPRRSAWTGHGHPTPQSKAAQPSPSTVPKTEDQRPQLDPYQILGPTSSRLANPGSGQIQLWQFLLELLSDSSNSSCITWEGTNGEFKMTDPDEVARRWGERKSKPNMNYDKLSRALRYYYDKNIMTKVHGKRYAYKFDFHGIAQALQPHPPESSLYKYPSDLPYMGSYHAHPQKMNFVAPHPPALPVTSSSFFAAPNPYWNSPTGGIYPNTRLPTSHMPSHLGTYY
Procedure, shortened: as §1

[4] = molecular target: ELF1 (Homo sapiens, UniProt P32519 1-619); conditions: protein: recombinant; tags: N-terminal GST; dsDNA, one strand shown
Procedure, shortened: as §1

[5] = molecular target: T4, EHF (Homo sapiens, UniProt Q9NZC4 1-300); conditions: protein: recombinant; tags: N-terminal GST; dsDNA, one strand shown
T4 sequence: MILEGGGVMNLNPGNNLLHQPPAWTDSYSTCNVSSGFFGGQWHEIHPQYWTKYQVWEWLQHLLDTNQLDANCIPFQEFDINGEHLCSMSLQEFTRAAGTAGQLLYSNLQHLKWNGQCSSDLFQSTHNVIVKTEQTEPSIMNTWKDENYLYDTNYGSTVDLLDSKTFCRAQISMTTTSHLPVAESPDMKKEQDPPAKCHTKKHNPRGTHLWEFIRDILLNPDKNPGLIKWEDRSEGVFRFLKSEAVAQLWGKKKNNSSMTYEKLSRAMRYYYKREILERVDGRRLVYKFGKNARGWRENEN
Procedure, shortened: as §1

[6] = molecular target: SPI1 (Homo sapiens, UniProt P17947 1-270); conditions: protein: recombinant; tags: N-terminal GST; dsDNA, one strand shown
Procedure, shortened: as §1

[7] = molecular target: SPIB (Homo sapiens, UniProt Q01892 1-262); conditions: protein: recombinant; tags: N-terminal GST; dsDNA, one strand shown
Procedure, shortened: as §1

[8] = molecular target: T5, ELK3 (Homo sapiens, UniProt P41970 1-407); conditions: protein: recombinant; tags: N-terminal GST; dsDNA, one strand shown
T5 sequence: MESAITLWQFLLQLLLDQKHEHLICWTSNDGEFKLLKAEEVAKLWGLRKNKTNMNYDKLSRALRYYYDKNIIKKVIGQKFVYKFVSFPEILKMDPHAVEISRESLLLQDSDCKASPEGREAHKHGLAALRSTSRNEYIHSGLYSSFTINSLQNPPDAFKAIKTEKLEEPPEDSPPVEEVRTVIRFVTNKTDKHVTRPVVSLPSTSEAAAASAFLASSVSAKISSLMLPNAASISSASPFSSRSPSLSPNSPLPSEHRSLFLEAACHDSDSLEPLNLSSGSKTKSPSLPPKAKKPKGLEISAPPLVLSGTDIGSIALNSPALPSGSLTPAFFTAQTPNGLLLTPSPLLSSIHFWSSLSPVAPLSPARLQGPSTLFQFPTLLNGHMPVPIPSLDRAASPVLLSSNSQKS
Procedure, shortened: as §1

[9] = molecular target: T6, FEV (Homo sapiens, UniProt Q99581 1-238); conditions: protein: recombinant; tags: N-terminal GST; dsDNA, one strand shown
T6 sequence: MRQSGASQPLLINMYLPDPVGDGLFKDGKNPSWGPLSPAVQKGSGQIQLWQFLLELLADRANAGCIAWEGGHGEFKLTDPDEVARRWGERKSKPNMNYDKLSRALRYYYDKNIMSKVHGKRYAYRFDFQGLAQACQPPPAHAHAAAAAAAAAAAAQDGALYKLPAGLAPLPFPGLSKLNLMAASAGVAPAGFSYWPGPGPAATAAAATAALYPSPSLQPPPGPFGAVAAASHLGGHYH
Procedure, shortened: as §1

[10] = molecular target: ETV5 (Homo sapiens, UniProt P41161 1-510); conditions: protein: recombinant; tags: N-terminal GST; dsDNA, one strand shown
Procedure, shortened: as §1

[11] = molecular target: HSF1 (Homo sapiens, UniProt Q00613 1-529); conditions: protein: recombinant; tags: N-terminal GST; chain copies: 3; dsDNA, one strand shown
Procedure, shortened: as §1

[12] = molecular target: T7, SPIC (Homo sapiens, UniProt Q8N5J4 1-248); conditions: protein: recombinant; tags: N-terminal GST; dsDNA, one strand shown
T7 sequence: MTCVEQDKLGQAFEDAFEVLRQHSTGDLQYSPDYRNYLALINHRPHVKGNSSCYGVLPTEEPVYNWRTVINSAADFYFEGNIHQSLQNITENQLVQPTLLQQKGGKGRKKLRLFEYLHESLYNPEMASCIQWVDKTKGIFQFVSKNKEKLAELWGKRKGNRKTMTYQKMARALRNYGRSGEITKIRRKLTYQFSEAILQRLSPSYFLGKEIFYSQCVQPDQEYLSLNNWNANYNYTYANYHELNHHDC
Procedure, shortened: as §1

[13] = molecular target: ELF4 (Homo sapiens, UniProt Q99607 1-663); conditions: protein: recombinant; tags: N-terminal GST; dsDNA, one strand shown
Procedure, shortened: as §1

[14] = molecular target: T8, ELK4 (Homo sapiens, UniProt P28324-2 1-405); conditions: protein: recombinant; tags: N-terminal GST; dsDNA, one strand shown
T8 sequence: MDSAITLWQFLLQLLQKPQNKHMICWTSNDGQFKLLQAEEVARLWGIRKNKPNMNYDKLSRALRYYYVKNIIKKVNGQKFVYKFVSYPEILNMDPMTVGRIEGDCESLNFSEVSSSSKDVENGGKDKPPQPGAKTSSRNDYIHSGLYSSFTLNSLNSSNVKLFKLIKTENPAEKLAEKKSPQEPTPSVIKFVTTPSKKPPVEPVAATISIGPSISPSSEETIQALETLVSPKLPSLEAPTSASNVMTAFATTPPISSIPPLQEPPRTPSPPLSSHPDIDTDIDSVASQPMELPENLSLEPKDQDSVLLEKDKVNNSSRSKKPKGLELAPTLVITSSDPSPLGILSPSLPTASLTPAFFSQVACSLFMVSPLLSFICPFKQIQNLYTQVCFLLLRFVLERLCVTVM
Procedure, shortened: as §1

[15] = molecular target: T9, ETV2 (Homo sapiens, UniProt O00321 1-342); conditions: protein: recombinant; tags: N-terminal GST; dsDNA, one strand shown
T9 sequence: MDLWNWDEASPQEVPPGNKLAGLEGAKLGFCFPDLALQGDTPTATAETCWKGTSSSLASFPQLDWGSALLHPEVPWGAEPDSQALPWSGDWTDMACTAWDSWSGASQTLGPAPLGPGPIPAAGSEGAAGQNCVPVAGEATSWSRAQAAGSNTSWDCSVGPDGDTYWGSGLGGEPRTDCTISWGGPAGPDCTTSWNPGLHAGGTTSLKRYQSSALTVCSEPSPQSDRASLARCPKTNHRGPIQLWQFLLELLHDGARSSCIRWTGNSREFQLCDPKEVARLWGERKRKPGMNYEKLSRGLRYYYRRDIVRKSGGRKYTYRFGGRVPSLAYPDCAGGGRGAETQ
Procedure, shortened: as §1

[16] = molecular target: CRX (Homo sapiens, UniProt O43186 1-299); conditions: protein: recombinant; tags: N-terminal GST; dsDNA, one strand shown
Procedure, shortened: as §1

[17] = molecular target: ETV1 (Homo sapiens, UniProt P50549 1-477); conditions: protein: recombinant; tags: N-terminal GST; dsDNA, one strand shown
Procedure, shortened: as §1

[18] = molecular target: T10, GABPA (Homo sapiens, UniProt Q06546 1-454); conditions: protein: recombinant; tags: N-terminal GST; dsDNA, one strand shown
T10 sequence: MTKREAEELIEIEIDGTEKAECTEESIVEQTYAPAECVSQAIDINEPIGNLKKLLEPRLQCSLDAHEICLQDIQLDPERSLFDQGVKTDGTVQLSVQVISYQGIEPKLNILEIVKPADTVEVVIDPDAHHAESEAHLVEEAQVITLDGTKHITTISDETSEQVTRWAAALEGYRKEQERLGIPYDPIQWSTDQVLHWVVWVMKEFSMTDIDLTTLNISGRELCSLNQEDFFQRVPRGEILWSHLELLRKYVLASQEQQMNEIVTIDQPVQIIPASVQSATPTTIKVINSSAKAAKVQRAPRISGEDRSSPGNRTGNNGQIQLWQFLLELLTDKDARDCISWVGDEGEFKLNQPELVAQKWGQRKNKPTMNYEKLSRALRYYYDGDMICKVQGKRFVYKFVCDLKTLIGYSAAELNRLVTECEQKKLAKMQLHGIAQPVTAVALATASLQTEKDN
Procedure, shortened: as §1

Chain of ELF4 (Q99607 whole entry): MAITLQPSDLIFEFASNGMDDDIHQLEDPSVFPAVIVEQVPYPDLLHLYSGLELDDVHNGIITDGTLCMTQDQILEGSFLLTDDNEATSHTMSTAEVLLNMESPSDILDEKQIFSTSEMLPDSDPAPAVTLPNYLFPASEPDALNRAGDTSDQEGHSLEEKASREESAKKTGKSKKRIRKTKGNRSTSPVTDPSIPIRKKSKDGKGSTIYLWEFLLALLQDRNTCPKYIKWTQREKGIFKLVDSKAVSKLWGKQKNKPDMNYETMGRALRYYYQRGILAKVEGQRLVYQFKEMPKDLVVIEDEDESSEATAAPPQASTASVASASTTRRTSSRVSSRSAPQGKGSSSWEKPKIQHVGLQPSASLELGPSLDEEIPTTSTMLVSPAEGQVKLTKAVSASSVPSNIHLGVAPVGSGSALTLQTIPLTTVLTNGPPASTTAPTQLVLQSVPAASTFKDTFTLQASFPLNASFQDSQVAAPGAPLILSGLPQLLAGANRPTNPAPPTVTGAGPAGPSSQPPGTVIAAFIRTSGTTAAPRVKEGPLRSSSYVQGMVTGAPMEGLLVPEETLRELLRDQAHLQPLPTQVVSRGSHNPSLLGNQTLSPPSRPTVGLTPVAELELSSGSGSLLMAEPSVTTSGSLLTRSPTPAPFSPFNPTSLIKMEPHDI
Chain of ELF1 (P32519 whole entry): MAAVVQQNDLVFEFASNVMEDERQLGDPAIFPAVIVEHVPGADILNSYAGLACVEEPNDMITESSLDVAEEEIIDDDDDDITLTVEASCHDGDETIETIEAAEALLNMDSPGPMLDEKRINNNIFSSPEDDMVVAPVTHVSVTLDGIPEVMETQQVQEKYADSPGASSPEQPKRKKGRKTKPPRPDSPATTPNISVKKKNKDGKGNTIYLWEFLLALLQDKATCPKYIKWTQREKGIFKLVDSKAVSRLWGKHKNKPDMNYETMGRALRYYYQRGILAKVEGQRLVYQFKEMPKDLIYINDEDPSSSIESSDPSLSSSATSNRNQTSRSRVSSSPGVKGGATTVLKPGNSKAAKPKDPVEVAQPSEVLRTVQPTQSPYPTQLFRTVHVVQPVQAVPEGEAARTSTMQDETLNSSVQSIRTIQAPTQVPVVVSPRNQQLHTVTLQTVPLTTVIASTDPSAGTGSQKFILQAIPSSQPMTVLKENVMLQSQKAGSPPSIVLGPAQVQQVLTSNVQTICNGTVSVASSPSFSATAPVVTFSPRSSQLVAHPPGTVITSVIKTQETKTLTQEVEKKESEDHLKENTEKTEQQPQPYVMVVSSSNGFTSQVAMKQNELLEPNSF
Chain of CRX (O43186 whole entry): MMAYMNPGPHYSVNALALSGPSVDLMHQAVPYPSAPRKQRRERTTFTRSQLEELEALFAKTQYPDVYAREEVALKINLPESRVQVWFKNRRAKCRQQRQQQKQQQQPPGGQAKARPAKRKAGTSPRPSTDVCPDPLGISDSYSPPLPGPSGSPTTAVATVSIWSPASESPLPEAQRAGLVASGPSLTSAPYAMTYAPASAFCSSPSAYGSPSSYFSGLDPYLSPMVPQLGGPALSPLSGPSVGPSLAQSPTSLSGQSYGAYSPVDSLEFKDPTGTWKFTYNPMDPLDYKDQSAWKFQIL
Chain of HSF1 (Q00613 whole entry): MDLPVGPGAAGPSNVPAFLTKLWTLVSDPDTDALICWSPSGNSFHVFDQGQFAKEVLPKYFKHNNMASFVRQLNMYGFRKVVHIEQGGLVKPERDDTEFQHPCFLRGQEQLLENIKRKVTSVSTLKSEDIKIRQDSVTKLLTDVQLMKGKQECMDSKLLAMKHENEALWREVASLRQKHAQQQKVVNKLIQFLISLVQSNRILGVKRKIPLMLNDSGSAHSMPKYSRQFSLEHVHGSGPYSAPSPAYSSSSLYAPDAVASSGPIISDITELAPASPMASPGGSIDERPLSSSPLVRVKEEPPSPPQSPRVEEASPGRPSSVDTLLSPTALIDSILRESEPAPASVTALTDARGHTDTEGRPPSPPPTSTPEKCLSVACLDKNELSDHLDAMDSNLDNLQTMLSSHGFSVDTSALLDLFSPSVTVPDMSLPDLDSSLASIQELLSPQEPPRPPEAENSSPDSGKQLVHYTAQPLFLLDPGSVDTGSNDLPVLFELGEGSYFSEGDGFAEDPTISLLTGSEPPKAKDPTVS
Chain of SPIB (Q01892 whole entry): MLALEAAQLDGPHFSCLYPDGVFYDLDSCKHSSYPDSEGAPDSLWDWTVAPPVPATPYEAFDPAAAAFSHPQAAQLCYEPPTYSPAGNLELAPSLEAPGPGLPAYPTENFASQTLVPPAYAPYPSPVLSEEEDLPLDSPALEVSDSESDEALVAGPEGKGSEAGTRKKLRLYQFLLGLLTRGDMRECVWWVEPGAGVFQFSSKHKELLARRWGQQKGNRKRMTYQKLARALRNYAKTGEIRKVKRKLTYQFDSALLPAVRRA
Chain of ETV5 (P41161 whole entry): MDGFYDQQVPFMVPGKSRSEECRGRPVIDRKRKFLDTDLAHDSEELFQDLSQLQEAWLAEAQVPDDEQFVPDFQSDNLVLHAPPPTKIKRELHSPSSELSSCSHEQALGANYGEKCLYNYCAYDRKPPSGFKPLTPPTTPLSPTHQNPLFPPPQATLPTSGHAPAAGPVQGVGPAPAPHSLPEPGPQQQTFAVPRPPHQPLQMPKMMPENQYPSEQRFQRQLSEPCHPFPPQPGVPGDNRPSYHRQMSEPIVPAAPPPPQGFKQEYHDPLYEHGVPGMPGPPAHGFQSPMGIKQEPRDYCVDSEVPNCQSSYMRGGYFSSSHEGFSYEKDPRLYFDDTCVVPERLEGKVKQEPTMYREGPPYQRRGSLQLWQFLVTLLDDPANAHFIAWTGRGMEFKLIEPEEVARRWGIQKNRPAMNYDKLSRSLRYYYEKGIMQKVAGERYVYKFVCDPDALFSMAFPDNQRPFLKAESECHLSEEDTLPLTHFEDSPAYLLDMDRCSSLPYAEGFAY
Chain of ETV1 (P50549 whole entry): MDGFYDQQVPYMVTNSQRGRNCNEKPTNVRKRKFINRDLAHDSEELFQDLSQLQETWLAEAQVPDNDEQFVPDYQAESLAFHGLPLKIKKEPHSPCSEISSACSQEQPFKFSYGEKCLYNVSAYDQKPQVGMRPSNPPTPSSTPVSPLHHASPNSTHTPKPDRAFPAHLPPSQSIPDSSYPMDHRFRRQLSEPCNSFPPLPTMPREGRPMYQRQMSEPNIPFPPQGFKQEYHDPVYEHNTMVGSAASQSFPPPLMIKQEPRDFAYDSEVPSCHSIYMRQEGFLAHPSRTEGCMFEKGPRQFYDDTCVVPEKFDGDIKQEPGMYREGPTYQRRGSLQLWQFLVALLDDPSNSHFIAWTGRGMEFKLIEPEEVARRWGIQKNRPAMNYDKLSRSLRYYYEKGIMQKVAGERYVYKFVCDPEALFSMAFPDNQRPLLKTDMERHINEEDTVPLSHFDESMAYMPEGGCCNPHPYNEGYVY

| Sequence | binding signal [1] | binding signal [2] | binding signal [3] | binding signal [4] | binding signal [5] | binding signal [6] | binding signal [7] | binding signal [8] | binding signal [9] | binding signal [10] | binding signal [11] | binding signal [12] | binding signal [13] | binding signal [14] | binding signal [15] | binding signal [16] | binding signal [17] | binding signal [18] |
| --- | --- | --- | --- | --- | --- | --- | --- | --- | --- | --- | --- | --- | --- | --- | --- | --- | --- | --- |
| TTCGCG | 1.13 fold enrichment (6-mer frequency, TF over GST control) | 1.07 fold enrichment (6-mer frequency, TF over GST control) | 1.08 fold enrichment (6-mer frequency, TF over GST control) | 1.14 fold enrichment (6-mer frequency, TF over GST control) | 1.21 fold enrichment (6-mer frequency, TF over GST control) | 1.18 fold enrichment (6-mer frequency, TF over GST control) | 1.14 fold enrichment (6-mer frequency, TF over GST control) | 1.15 fold enrichment (6-mer frequency, TF over GST control) | 1.09 fold enrichment (6-mer frequency, TF over GST control) | 1.04 fold enrichment (6-mer frequency, TF over GST control) | 1.98 fold enrichment (6-mer frequency, TF over GST control) | 1.16 fold enrichment (6-mer frequency, TF over GST control) | 1.06 fold enrichment (6-mer frequency, TF over GST control) | 1.26 fold enrichment (6-mer frequency, TF over GST control) | 1.2 fold enrichment (6-mer frequency, TF over GST control) | 1.29 fold enrichment (6-mer frequency, TF over GST control) | 1.02 fold enrichment (6-mer frequency, TF over GST control) |  |
| GATTTG | 1.24 fold enrichment (6-mer frequency, TF over GST control) | 1.16 fold enrichment (6-mer frequency, TF over GST control) | 1.11 fold enrichment (6-mer frequency, TF over GST control) | 1.12 fold enrichment (6-mer frequency, TF over GST control) | 1.11 fold enrichment (6-mer frequency, TF over GST control) | 1.08 fold enrichment (6-mer frequency, TF over GST control) | 1.12 fold enrichment (6-mer frequency, TF over GST control) |  | 1.11 fold enrichment (6-mer frequency, TF over GST control) | 1.25 fold enrichment (6-mer frequency, TF over GST control) | 1.39 fold enrichment (6-mer frequency, TF over GST control) | 1.17 fold enrichment (6-mer frequency, TF over GST control) | 1.13 fold enrichment (6-mer frequency, TF over GST control) | 1.19 fold enrichment (6-mer frequency, TF over GST control) | 1.19 fold enrichment (6-mer frequency, TF over GST control) | 1.78 fold enrichment (6-mer frequency, TF over GST control) | 1.14 fold enrichment (6-mer frequency, TF over GST control) | 1.22 fold enrichment (6-mer frequency, TF over GST control) |
